The target in test [1] is Luciferin 4-monooxygenase (Photinus pyralis) (UniProt P08659). Briefly: qHTS assay to identify small molecule inhibitors of firefly luciferase (AID 1224835). Further: nearly all actives have a fitted effect of over 25% in size. In short, it runs like this: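 Inhibition of purified Photinus luciferase is measured by luminescence. Substrate levels (D-luciferin, ATP) sit at their KM values. Each compound is tested in a concentration series.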

The nature of test [2]: qHTS assay to identify small molecule agonists of the constitutive androstane receptor (CAR) signaling pathway - cell viability counter screen (AID 1224836). Further: nearly all actives have a fitted effect of over 45% in size. The gist of the method:
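Fluorescence from CellTiter-Fluor indicates live cells after 23 h exposure. The human hepatoma line expresses hCAR and a CYP2B6-2.2kb reporter. Incubation medium contains 0.75 uM PK11195 (final).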

Test [3] in a line: qHTS assay to identify small molecule antagonists of the constitutive androstane receptor (CAR) signaling pathway - cell viability counter screen (AID 1224837). Further: nearly all actives have a fitted effect of over 45% in size. The gist of the method:
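Cells are seeded, rested 4 hr at 37 C/5% CO2, dosed with compound (15-point series) and 50 nM CITCO, incubated a further 23 hr, and then CellTiter-Fluor reagent is added before fluorescence is read. The line is HepG2 with stable hCAR and CYP2B6-2.2kb.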

Test [4] has as its target Nuclear receptor subfamily 1 group I member 3 (Homo sapiens) (UniProt Q14994). Briefly: qHTS assay to identify small molecule antagonists of the constitutive androstane receptor (CAR) signaling pathway (AID 1224838).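 Further: HepG2 cells stably expressing hCAR with CYP2B6 luciferase reporter stimulated by CITCO; nearly all actives have a fitted effect of over 40% in size.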 The gist of the method: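 Luminescence from a CYP2B6-2.2kb promoter reporter in hCAR-expressing HepG2 cells reflects CAR signaling. Cells received compounds at 15 concentrations and 50 nM CITCO (final), then incubated 24 h at 37 C/5% CO2.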

The nature of test [5]: qHTS assay to identify small molecule antagonists of the estrogen related receptor signaling pathway with the pleiotropic PPARgamma coactivator (PGC) from Tox21 10K library (AID 1224841; call rule not given here; further: actives are mostly falling curves and most rising ones were filed inactive; nearly all actives have a fitted effect of over 50% in size). The gist of the method:
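Cells stably carrying the PGC/ERR reporter, seeded at 2,000 per well, received pin-transferred compounds 6 h post-plating. Exposure lasted 18 h at 37 C. Signal: One-Glo luminescence.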

Test [6] in a line: qHTS assay to identify small molecule agonists of the estrogen related receptor signaling pathway with the pleiotropic PPARgamma coactivator (PGC) from Tox21 10K library (AID 1224842). Further: nearly all actives have a fitted effect of over 15% in size. In short, it runs like this: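 Luminescence from One-Glo (30 min, room temperature) measured after PGC/ERR cells had 18 h at 37 C with pinned compound (23 nL in DMSO). Cells had been seeded at 2,000 per well and pre-incubated 6 h.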

The target in test [7] is Thyrotropin receptor (Homo sapiens) (UniProt P16473). In words: qHTS assay to identify small molecule agonists of the thyroid stimulating hormone receptor (TSHR) signaling pathway (AID 1224843; calls by dose curve; further: nearly all actives have a fitted effect of over 45% in size). In short, it runs like this: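 A cell-based cAMP HTRF format was run in TSHR-transfected HEK293 cells, 800 per well. Treatment: 30 min, room temperature. Detection: 1 h with labelled cAMP and anti-cAMP cryptate. Concentration-response over 15 points, three replicates.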
Thyrotropin receptor (Homo sapiens), sequence (P16473 whole entry, looked up): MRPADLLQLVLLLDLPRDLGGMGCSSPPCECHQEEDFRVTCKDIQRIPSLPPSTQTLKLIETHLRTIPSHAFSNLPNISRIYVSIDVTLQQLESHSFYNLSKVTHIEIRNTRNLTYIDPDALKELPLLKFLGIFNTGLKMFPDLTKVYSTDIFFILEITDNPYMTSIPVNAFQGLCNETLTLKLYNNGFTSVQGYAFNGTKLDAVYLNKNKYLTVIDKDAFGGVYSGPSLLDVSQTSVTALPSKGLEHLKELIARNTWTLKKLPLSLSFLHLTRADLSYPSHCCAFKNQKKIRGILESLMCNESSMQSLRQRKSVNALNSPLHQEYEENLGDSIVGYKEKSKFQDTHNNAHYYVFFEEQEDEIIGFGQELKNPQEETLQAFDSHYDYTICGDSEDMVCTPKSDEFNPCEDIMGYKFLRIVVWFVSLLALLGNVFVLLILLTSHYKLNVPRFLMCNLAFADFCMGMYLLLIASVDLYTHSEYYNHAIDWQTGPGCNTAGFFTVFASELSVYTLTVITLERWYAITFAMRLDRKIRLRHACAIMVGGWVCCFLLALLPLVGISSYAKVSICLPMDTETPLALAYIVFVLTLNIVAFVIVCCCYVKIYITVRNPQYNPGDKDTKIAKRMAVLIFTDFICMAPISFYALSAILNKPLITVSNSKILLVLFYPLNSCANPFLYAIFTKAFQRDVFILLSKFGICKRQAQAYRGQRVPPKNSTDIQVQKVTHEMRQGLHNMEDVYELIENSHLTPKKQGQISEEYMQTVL

The target in test [8] is Nuclear receptor subfamily 1 group I member 3 (Homo sapiens) (UniProt Q14994). Briefly: qHTS assay to identify small molecule agonists of the constitutive androstane receptor (CAR) signaling pathway (AID 1224839). Further: nearly all actives have a fitted effect of over 15% in size. The gist of the method: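 Stable hCAR/CYP2B6-2.2kb HepG2 line in DMEM with 10% FBS; compounds (15 concentrations) and 0.75 uM PK11195 final, 24 h at 37 C/5% CO2, then ONE-Glo luminescence after 30 min.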
Nuclear receptor subfamily 1 group I member 3 (Homo sapiens), sequence (Q14994 whole entry, looked up): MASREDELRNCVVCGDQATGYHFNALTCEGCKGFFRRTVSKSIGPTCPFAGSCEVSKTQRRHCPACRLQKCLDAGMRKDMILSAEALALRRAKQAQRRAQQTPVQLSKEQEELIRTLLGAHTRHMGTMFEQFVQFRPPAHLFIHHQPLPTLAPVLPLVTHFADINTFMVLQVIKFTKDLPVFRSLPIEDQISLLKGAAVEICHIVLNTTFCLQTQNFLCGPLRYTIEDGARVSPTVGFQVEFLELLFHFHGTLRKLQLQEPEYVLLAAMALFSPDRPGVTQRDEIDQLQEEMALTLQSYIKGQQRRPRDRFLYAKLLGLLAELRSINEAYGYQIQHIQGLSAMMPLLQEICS

Test [9] is described as follows: qHTS assay to identify small molecule antagonists of the estrogen related receptor signaling pathway with the pleiotropic PPARgamma coactivator (PGC) from Tox21 10K library - cell viability counter screen (AID 1224840; active means well fitted cell-killing curve with a large enough effect in the repeat runs, not every such curve was filed as active; further: nearly all actives have a fitted effect of over 40% in size). The gist of the method:
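Cell viability is measured by CellTiter-Fluor fluorescence in PGC/ERR cells that receive compounds after a 6-hour attachment period and are then incubated 17.5 hours at 37 C.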

SMILES strings stand for the structures. Several values for one entry are separate records, joined by “and”; a condition that tells them apart may be missing. Equal values may be shown once. Results filed as inconclusive are left out. Activity calls are given as the source filed them. Unless noted, the call rests on the fitted dose curve; in most records, active means well fitted curve in the direction sought with a large enough effect in the repeat runs; inconclusive means weak or mixed curves; inactive means no such curve, though single readings can be large; an effect the other way counts as inactive or inconclusive.
Potency means the concentration at half of the fitted maximal effect.

Luciferin 4-monooxygenase (Photinus pyralis), sequence (P08659 whole entry, looked up): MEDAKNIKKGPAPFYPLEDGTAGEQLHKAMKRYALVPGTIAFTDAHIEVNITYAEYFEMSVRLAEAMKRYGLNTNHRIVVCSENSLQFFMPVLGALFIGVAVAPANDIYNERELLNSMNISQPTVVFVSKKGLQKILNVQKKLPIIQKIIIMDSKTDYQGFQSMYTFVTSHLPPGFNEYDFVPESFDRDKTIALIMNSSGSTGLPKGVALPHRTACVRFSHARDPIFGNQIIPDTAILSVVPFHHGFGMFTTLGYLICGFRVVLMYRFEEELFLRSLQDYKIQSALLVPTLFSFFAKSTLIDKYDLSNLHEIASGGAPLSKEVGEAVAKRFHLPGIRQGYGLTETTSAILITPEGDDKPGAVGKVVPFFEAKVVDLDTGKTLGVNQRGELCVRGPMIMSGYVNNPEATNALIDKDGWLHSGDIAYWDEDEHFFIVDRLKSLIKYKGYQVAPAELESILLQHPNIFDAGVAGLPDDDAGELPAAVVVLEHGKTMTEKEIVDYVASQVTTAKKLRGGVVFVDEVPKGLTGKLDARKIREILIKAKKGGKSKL

On to `CCC1COC(Cn2cncn2)(c2ccc(Cl)cc2Cl)O1` (centres undefined), for which the Potency entry in test [1], in [2], in test [3], in test [4], in test [6] and in test [7] was “inactive” each time. Also, the Potency in test [5] was 61.1 µM (active).
In the case of `CCOP(=S)(NC(C)C)Oc1ccccc1C(=O)OC(C)C` (centres undefined), the Potency entry in test [1], in [2], in test [3], in test [6] and in test [7] was “inactive” in each case. The Potency was 7.7 µM (active) in test [8] and 30.6 µM (active) in test [5].
For the compound `CCc1cccc(C)c1N(C(=O)CCl)[C@@H](C)COC`, the Potency entry in test [1], in test [2], in test [3], in [4], in test [9] and in [6] was “inactive” each time. The Potency in test [8] is 19.3 µM (active); in test [5] it was 30.6 µM (active); in test [7], 34.4 µM (active).
In the case of `NC1CCC(CC2CCC(N)CC2)CC1` (centres undefined), the Potency result in test [1], in test [2], in test [3], in [4] and in [8] was “inactive” throughout.
In the case of `CN/C(=N\[N+](=O)[O-])NCc1cnc(Cl)s1`, the Potency entry in test [1], in test [2], in test [3], in [4], in test [8] and in [9] was “inactive” throughout.
As to `CCCCCON=O`, the Potency entry in [1], in test [2], in [3], in [4], in test [8] and in [9] was “inactive” in each case. Also, the Potency entry in test [6] and in test [7] was “inactive” each time. For the same compound, the Potency in test [5] is 30.7 µM (active).
For the compound `Cc1ccccc1OP(=O)(Oc1ccccc1C)Oc1ccccc1C`, the Potency result in test [1], in [2], in test [3], in test [4], in [9] and in test [5] was “inactive” each time. The Potency entry in [6] and in test [7] was “inactive” in each case. For the same compound, the Potency in [8] was 21.8 µM (active).
`CN=C=O`: the Potency entry in test [1], in test [2], in test [3], in test [4], in [8] and in test [9] was “inactive” in each case. Besides, the Potency result in test [5], in test [6] and in [7] was “inactive” in each case.
Turning to `O=S(=O)(O)F`, the Potency entry in [1], in test [2], in [3], in [4], in test [8] and in [9] was “inactive” in each case. Moreover, the Potency result in test [7] was “inactive”.
With `CC#C[C@]1(O)CC[C@H]2[C@@H]3C[C@H](C)C4=CC(=O)CC[C@]4(C)[C@H]3CC[C@@]21C`, the Potency entry in [1], in test [2], in [3], in test [8], in test [9] and in [7] was “inactive” in each case.
For the compound `N#CCCl`, the Potency result in [1], in test [2], in test [3], in [4], in test [8] and in test [9] was “inactive” throughout. Further, the Potency entry in [7] was “inactive”.
For `CCCCCCC[CH2][Sn]([Cl])([Cl])[CH2]CCCCCCC`, the Potency entry in test [1], in test [2], in test [3], in test [4], in test [8] and in test [6] was “inactive” each time. For the same compound, the Potency entry in test [7] is “inactive”. For the same compound, the Potency in test [5] is 27.3 µM (active).
`CCO/N=C(\CC)C1=C(O)CC(c2c(C)cc(C)cc2C)CC1=O` (centres undefined): the Potency entry in test [1], in test [2], in [3], in test [4], in test [8] and in test [9] was “inactive” in each case.
Take `O=c1[nH]c2cc(Cl)ccc2n1C1CCNCC1`: the Potency result in test [1], in test [2], in test [3], in test [4], in test [8] and in test [9] was “inactive” each time. The Potency entry in test [5], in [6] and in [7] was “inactive” each time.
As for `CC[C@H](C)[C@H]1O[C@]2(C=C[C@@H]1C)C[C@@H]1C[C@@H](C/C=C(\C)[C@@H](O[C@H]3C[C@H](OC)[C@@H](O[C@H]4C[C@H](OC)[C@@H](NC)[C@H](C)O4)[C@H](C)O3)[C@@H](C)/C=C/C=C3\CO[C@@H]4[C@H](O)C(C)=C[C@@H](C(=O)O1)[C@]34O)O2`, the Potency entry in test [1] and in test [8] was “inactive” in each case. The Potency in test [2] is 12.2 µM (active); in test [3] it was 9.69 µM (active); in [4], 13.7 µM (active); in test [9], 6.86 µM (active).
`Clc1ccc(C(c2ccc(Cl)cc2)C(Cl)Cl)cc1`: the Potency result in test [1], in [2], in test [3], in test [4], in [9] and in [5] was “inactive” throughout. Also, the Potency entry in test [6] and in test [7] was “inactive” throughout. The Potency in test [8] was 49.3 µM (active) and 21.7 µM (active).
For `N#Cc1ccc(N(CC(N)=O)CC(F)(F)F)cc1C(F)(F)F`, the Potency result in test [1], in test [2], in test [3], in test [9] and in test [7] was “inactive” each time.
For `COc1ccc2[nH]cc(CCN(C(C)C)C(C)C)c2c1`, the Potency result in test [1], in test [2], in [4], in test [8], in test [9] and in test [7] was “inactive” each time.
Take `N#Cc1c[nH]cc1-c1cccc2c1OC(F)(F)O2`: the Potency result in [1], in test [2], in test [3] and in test [6] was “inactive” throughout. Moreover, in test [5], the Potency is 19.3 µM (active).
Take `O=C(N[C@H]1N=C(c2ccccc2F)c2cccc3c2N(CC3)C1=O)c1cc2ccccc2[nH]1`: the Potency entry in [1], in test [2], in test [3], in [4], in [8] and in test [9] was “inactive” throughout. The Potency entry in test [7] was “inactive”.
As to `C=C(C)C(=O)[O][Sn]([CH2]CCC)([CH2]CCC)[CH2]CCC`, the Potency in test [1] was 35.6 µM (active); in test [2] it was 0.77 µM (active); in test [3] it was 0.864 µM (active); in test [9], 0.864 µM (active); in test [7] it was 0.486 µM (active). Moreover, the Potency result in test [8] and in test [6] was “inactive” throughout.
As for `CN1CCc2cc3c(cc2C1O)OCO3` (centres undefined), the Potency entry in test [1], in test [4], in [8], in test [5] and in [6] was “inactive” each time.
As to `c1ccc2c(c1)cc1ccc3cccc4ccc2c1c34`, the Potency is 10.2 µM (active) in test [1] and 22.1 µM (active) in test [6]. Further, the Potency entry in test [5] and in test [7] was “inactive” each time.
Consider `CC[C@]1(O)CC[C@H]2[C@@H]3CCC4=CCCC[C@@H]4[C@H]3CC[C@@]21C`, for which the Potency result in test [2], in test [3], in test [8], in test [9] and in test [5] was “inactive” each time. Further, the Potency in test [4] was 33.5 µM (active); in [7], 15 µM (active).
As for `COP(=S)(OC)Oc1ccc([N+](=O)[O-])c(C)c1`, the Potency entry in [3], in test [4], in [6] and in [7] was “inactive” in each case.

(Values after PubChem BioAssay (Tox21).)
